Results: PubChem BioAssay (EPA / NIEHS)
Several values for one entry are separate records, joined by “and”; a condition that tells them apart may be missing. Identical values can stand only once. Where a structure was tested more than once in an assay, its records may differ in their call. Activity calls are given as the source filed them. How the source made its calls: active means hit-call score of the fitted dose curve at least 0.9, where 1 is the maximum; inactive means score below 0.9.

Assays:
[1] = molecular target: Bile acid receptor (Homo sapiens) (UniProt Q96RI1); assay: ATG_IR1_CIS: Attagene CIS-FACTORIAL HepG2 Assay for human Nuclear Receptor Subfamily 1 Group H Member 4 (NR1H4), IR1 submotif (AID 2282946); settings: IR1 reporter transcription, actives raise or lower the signal
How it was run: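 Cells (human HepG2) carry transiently transfected cis-promoter reporter transcription units. Compounds are incubated 24 h, total RNA is reverse-transcribed and amplified, and labelled fragments are resolved by capillary electrophoresis. Curves use DMSO as baseline.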

[2] = ATG_GRE_CIS: Attagene CIS-FACTORIAL HepG2 Assay for human Glucocorticoid Response Elements (GRE) (AID 2282947); settings: HepG2 GRE cis-reporter, Attagene multiplex mRNA; actives raise or lower the signal
How it was run: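 Assay uses human hepatoma HepG2 cells transfected with cis-promoter reporter units, exposed 24 h. mRNA from reporters detected by RT-PCR plus capillary electrophoresis; DMSO serves as negative control and baseline.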

[3] = ATG_ISRE_CIS: Attagene CIS-FACTORIAL HepG2 Assay for human Interferon Regulatory Factor 1 (IRF1) binding to an Interferon-Stimulated Response Element (ISRE) (AID 2282948); settings: HepG2 ISRE cis-reporter (Attagene), mRNA transcription readout; actives raise or lower the signal
How it was run: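 HepG2 cells transiently transfected with multiplexed cis-promoter reporter units; after 24 h compound exposure, reporter mRNA quantified by RT-PCR, FAM labelling, HpaI digestion and capillary electrophoresis. Bidirectional fit versus DMSO baseline.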

[4] = ATG_M_32_CIS: Attagene CIS-FACTORIAL HepG2 Assay for M32 Transcription Factor (Internal Marker) (AID 2282949); settings: HepG2 Attagene cis-factorial M32 reporter, mRNA; actives raise or lower the signal;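 further: background control marker of the multiplexed CIS panel rather than a real target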
How it was run: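 Following 24 h chemical exposure of HepG2 cells transiently expressing cis-promoter reporter constructs, reporter transcript levels were determined by RT-PCR with fluorescent labelling and capillary electrophoresis, then fitted bidirectionally against DMSO.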

[5] = ATG_M_06_CIS: Attagene CIS-FACTORIAL HepG2 Assay for M06 Transcription Factor (Internal Marker) (AID 2282950); settings: HepG2 Attagene CIS-FACTORIAL M06 internal marker reporter; actives raise or lower the signal
How it was run: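 Terse: HepG2, transient MRTU transfection (FuGene 6), 24 h dosing; total RNA, oligo(dT) RT, PCR, FAM label, HpaI cut, capillary electrophoresis; bidirectional fit vs DMSO baseline; background-control endpoint.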

[6] = molecular target: Hepatocyte nuclear factor 6 (Homo sapiens) (UniProt Q9UBC0); assay: ATG_HNF6_CIS: Attagene CIS-FACTORIAL HepG2 Assay for human Hepatocyte Nuclear Factor 6 (HNF6) (AID 2282952); settings: HepG2 Attagene cis-factorial HNF6 reporter transcription; actives raise or lower the signal
How it was run: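 HepG2 cells transiently transfected with cis-element-driven multiple reporter transcription units, dosed 24 h; reporter mRNA quantified by RT-PCR, FAM primer extension, HpaI digestion and capillary electrophoresis; bidirectional fit versus DMSO baseline.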

[7] = molecular target: Heat shock factor protein 1 (Homo sapiens) (UniProt Q00613); assay: ATG_HSE_CIS: Attagene CIS-FACTORIAL HepG2 Assay for human Heat Shock Transcription Factor 1 (HSE) (AID 2282953); settings: HepG2 HSE cis-reporter, Attagene RNA transcription; actives raise or lower the signal
How it was run: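 Read-out: fluorescence of reporter-specific RT-PCR fragments separated by capillary electrophoresis. HepG2 carrying transfected cis-element reporter units; 24 h dosing; activity fitted in both directions relative to DMSO baseline.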

[8] = ATG_PBREM_CIS: Attagene CIS-FACTORIAL HepG2 Assay for human Phenobarbital-responsive Enhancer Module (PBREM) (AID 2282955); settings: HepG2 PBREM cis-reporter, Attagene multiplexed transcription; actives raise or lower the signal
How it was run: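 HepG2 cells transiently transfected with multiple cis-regulated reporter transcription units; endogenous factor activity at the PBREM element measured as reporter mRNA 24 h after dosing, via RT-PCR and capillary electrophoresis of fluorescent fragments; bidirectional fitting versus DMSO.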

[9] = molecular target: Paired box protein Pax-6 (Homo sapiens) (UniProt P26367); assay: ATG_Pax6_CIS: Attagene CIS-FACTORIAL HepG2 Assay for human Paired Box 6 (PAX6) (AID 2282956); settings: HepG2 CIS-FACTORIAL PAX6 reporter transcription, RNA readout; actives raise or lower the signal
How it was run: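 HepG2 cells transiently transfected with multiplexed cis-promoter reporter units (endogenous TF activity) were dosed for 24 h. Reporter mRNA was quantified by RT-PCR, 6-FAM labeling, HpaI digestion and capillary electrophoresis; bidirectional fitting versus DMSO baseline.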

[10] = ATG_PXRE_CIS: Attagene CIS-FACTORIAL HepG2 Assay for human Pregnane X Receptor Element (PXRE) (AID 2282957); settings: HepG2 Attagene CIS-FACTORIAL PXRE reporter, mRNA; actives raise or lower the signal
How it was run: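 HepG2 cells transiently transfected with cis-regulated multiple reporter transcription units; endogenous factor activity measured as reporter mRNA 24 h after dosing. RT-PCR, fluorescent primer extension, HpaI digestion, capillary electrophoresis; bidirectional fit versus DMSO baseline.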

[11] = ATG_Sox_CIS: Attagene CIS-FACTORIAL HepG2 Assay for human SRY-box transcription factor (SOX) (AID 2282960); settings: HepG2 Attagene cis-factorial SOX reporter, mRNA; actives raise or lower the signal
How it was run: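 HepG2 cells transiently transfected with cis-element-driven multiple reporter transcription units, dosed 24 h; reporter mRNA measured by RT-PCR, FAM labelling, HpaI digestion and capillary electrophoresis. Bidirectional fit versus DMSO baseline.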

[12] = molecular target: Transcription factor Sp1 (Homo sapiens) (UniProt P08047); assay: ATG_Sp1_CIS: Attagene CIS-FACTORIAL HepG2 Assay for human Specificity Protein 1 (Sp1) (AID 2282961); settings: HepG2 Sp1 cis-reporter transcription, actives raise or lower the signal
How it was run: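 HepG2 cells transiently transfected with multiple reporter transcription units driven by cis-regulatory elements; Sp1-responsive reporter mRNA measured 24 h after dosing by RT-PCR and capillary electrophoresis fluorescence, fitted bidirectionally against DMSO baseline.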

[13] = ATG_SREBP_CIS: Attagene CIS-FACTORIAL HepG2 Assay for human Sterol Regulatory Element Binding (SREBP) (AID 2282962); settings: HepG2 Attagene cis-factorial SREBP reporter, mRNA; actives raise or lower the signal
How it was run: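 HepG2 cells transiently transfected with multiplexed cis-element reporter units report endogenous transcription factor activity. After 24 h of chemical exposure, reporter mRNA was quantified by RT-PCR, 6-FAM labelling, HpaI digestion and capillary electrophoresis; bidirectional fits used DMSO as baseline.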

[14] = molecular target: Signal transducer and activator of transcription 3 (Homo sapiens) (UniProt P40763); assay: ATG_STAT3_CIS: Attagene CIS-FACTORIAL HepG2 Assay for human Signal Transducer and Activator of Transcription 3 (STAT3) (AID 2282963); settings: HepG2, Attagene cis-factorial STAT3 reporter transcription; actives raise or lower the signal
How it was run: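 After a 24 h compound incubation, total RNA from MRTU-transfected HepG2 cells was converted to cDNA and reporter sequences PCR-amplified, labelled and profiled by capillary electrophoresis. Gain and loss of signal were referenced to DMSO.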

[15] = ATG_TA_CIS: Attagene CIS-FACTORIAL HepG2 Assay for human TA Basal Promoter (AID 2282964); settings: HepG2 Attagene CIS-factorial TA basal promoter reporter; actives raise or lower the signal
How it was run: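 Transfected HepG2, 24 h compound exposure; RNA → RT-PCR → FAM primer extension → HpaI cut → CE fluorescence. Gain/loss-of-signal fitted against DMSO negative control. Background-control readout.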

[16] = ATG_TCF_b_cat_CIS: Attagene CIS-FACTORIAL HepG2 Assay for human T-Cell-Factor with beta-catenin (TCF/b-cat) (AID 2282965); settings: HepG2 TCF/beta-catenin cis-reporter transcription, actives raise or lower the signal
How it was run: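 Measured: reporter mRNA in HepG2 transiently transfected with cis-promoter reporter units, 24 h after chemical addition. Fitting was bidirectional, DMSO as negative control.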

[17] = molecular target: Hypoxia-inducible factor 1-alpha (Homo sapiens) (UniProt Q16665); assay: ATG_HIF1a_CIS: Attagene CIS-FACTORIAL HepG2 Assay for human Hypoxia Inducible Factor 1 (HIF1A) (AID 2282951); settings: HepG2 Attagene cis-factorial HIF1a reporter transcription; actives raise or lower the signal
How it was run: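 HepG2 cells transiently transfected with multiplexed cis-promoter reporter units; reporter mRNA read 24 h after dosing by RT-PCR, 6-FAM primer-extension labelling, HpaI digestion and capillary electrophoresis. Bidirectional fit versus DMSO baseline.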

[18] = ATG_MRE_CIS: Attagene CIS-FACTORIAL HepG2 Assay for human Metal Responsive Element (MRE) (AID 2282954); settings: HepG2 MRE cis-reporter transcription, Attagene multiplex; actives raise or lower the signal
How it was run: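 After a 24 h chemical exposure, transiently transfected HepG2 cells yield RNA whose reporter sequences are amplified, FAM-labelled and sized by capillary electrophoresis. Curves are fitted bidirectionally relative to DMSO.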

[19] = ATG_PPRE_CIS: Attagene CIS-FACTORIAL HepG2 Assay for human Peroxisome Proliferator-activated Response Element (PPRE) (AID 2282958); settings: HepG2 PPRE cis-element reporter, Attagene transcription factor profiling; actives raise or lower the signal
How it was run: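 HepG2 cells transiently transfected with multiplexed cis-element reporter units measure endogenous transcription factor activity. After 24 h compound exposure, reporter mRNA is quantified by RT-PCR, 6-FAM labeling, HpaI digestion and capillary electrophoresis; bidirectional fits are made against DMSO baseline.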

[20] = ATG_RORE_CIS: Attagene CIS-FACTORIAL HepG2 Assay for human RAR-related Orphan Receptor Element (RORE) (AID 2282959); settings: HepG2 Attagene cis-factorial RORE reporter, mRNA; actives raise or lower the signal
How it was run: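 HepG2 cells transiently transfected with multiple cis-element reporter transcription units, exposed to chemical for 24 h. Reporter mRNA quantified by RT-PCR, 6-FAM primer-extension labeling, HpaI digestion and capillary electrophoresis; bidirectional fit versus DMSO baseline.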

Measured: AC50

Sequence of Hepatocyte nuclear factor 6 (Homo sapiens) (Q9UBC0 whole entry, looked up): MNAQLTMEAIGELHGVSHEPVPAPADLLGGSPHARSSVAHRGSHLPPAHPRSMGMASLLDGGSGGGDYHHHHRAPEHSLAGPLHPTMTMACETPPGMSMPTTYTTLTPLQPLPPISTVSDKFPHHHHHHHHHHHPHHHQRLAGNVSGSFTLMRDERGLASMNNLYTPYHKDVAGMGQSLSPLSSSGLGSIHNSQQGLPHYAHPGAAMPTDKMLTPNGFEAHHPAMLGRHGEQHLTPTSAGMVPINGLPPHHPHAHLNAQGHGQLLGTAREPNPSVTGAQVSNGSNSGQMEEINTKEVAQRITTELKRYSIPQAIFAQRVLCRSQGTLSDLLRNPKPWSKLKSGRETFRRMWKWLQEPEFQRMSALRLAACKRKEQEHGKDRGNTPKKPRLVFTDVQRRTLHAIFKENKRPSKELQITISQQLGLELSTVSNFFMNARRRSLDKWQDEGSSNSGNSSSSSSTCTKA
Sequence of Bile acid receptor (Homo sapiens) (Q96RI1 whole entry, looked up, the tested form may be a part): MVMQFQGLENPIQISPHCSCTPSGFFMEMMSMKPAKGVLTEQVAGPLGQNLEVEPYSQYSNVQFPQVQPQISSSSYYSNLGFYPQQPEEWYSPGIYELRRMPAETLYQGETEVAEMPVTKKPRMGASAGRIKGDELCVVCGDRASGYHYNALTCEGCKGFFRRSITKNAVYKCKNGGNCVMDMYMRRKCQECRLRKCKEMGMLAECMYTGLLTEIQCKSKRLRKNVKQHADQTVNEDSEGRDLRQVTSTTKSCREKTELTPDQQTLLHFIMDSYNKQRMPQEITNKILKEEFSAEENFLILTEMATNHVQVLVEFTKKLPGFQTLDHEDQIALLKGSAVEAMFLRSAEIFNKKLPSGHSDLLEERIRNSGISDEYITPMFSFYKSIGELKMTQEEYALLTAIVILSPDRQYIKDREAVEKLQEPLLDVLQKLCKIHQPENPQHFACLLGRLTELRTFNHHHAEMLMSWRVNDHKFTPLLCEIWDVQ
Sequence of Signal transducer and activator of transcription 3 (Homo sapiens) (P40763 whole entry, looked up): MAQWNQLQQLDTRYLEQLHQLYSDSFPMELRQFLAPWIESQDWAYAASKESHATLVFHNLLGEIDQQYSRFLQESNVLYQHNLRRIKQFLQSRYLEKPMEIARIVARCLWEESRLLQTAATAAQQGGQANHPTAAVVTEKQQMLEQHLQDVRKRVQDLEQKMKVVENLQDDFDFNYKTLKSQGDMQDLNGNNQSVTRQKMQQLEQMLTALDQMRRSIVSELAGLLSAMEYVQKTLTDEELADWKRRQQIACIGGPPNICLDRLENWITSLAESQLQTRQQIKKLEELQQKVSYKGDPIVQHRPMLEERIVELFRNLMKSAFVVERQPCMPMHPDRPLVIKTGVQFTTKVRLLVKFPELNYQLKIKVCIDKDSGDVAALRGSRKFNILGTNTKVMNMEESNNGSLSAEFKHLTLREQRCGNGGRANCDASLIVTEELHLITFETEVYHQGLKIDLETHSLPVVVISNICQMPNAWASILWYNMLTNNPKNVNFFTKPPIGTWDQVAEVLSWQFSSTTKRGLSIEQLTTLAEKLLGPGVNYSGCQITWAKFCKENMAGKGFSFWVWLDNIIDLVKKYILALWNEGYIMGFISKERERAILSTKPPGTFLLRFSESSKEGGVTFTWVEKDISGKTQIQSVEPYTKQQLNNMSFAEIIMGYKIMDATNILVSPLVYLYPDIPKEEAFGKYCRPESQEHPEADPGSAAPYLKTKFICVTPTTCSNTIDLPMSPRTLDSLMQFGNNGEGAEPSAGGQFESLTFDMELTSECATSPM
Sequence of Hypoxia-inducible factor 1-alpha (Homo sapiens) (Q16665 whole entry, looked up): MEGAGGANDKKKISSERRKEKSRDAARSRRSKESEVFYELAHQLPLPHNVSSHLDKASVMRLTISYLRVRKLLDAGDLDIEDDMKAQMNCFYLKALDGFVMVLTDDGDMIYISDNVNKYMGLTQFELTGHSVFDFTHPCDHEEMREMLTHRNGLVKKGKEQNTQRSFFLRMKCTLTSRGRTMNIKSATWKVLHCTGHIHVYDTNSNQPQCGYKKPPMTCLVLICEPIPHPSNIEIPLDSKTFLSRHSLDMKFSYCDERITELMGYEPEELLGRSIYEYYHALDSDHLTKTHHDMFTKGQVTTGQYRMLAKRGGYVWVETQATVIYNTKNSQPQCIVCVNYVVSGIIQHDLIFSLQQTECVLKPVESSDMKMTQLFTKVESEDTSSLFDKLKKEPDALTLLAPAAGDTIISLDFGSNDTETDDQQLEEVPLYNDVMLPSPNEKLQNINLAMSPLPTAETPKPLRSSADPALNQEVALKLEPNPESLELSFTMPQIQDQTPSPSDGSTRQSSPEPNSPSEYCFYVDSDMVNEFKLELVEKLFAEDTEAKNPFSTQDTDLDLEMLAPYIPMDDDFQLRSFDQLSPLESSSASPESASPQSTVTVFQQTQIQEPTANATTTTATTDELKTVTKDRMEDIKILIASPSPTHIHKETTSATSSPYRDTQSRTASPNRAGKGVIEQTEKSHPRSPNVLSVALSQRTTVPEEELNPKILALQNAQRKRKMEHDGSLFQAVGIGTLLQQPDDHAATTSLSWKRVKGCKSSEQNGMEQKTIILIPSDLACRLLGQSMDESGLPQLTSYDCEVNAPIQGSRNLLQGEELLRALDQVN
Sequence of Paired box protein Pax-6 (Homo sapiens) (P26367 whole entry, looked up): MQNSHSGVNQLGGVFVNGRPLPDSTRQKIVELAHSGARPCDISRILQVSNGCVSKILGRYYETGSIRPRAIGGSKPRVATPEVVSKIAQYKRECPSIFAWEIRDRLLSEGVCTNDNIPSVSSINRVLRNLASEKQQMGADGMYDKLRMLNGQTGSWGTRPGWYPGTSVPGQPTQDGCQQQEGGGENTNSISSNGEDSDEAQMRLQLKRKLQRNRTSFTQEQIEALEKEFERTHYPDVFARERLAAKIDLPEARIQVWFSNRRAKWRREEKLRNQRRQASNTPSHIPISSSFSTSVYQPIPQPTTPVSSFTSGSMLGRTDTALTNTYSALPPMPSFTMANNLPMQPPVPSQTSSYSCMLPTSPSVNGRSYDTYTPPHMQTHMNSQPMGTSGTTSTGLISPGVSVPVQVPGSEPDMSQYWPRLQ
Sequence of Heat shock factor protein 1 (Homo sapiens) (Q00613 whole entry, looked up, the tested form may be a part): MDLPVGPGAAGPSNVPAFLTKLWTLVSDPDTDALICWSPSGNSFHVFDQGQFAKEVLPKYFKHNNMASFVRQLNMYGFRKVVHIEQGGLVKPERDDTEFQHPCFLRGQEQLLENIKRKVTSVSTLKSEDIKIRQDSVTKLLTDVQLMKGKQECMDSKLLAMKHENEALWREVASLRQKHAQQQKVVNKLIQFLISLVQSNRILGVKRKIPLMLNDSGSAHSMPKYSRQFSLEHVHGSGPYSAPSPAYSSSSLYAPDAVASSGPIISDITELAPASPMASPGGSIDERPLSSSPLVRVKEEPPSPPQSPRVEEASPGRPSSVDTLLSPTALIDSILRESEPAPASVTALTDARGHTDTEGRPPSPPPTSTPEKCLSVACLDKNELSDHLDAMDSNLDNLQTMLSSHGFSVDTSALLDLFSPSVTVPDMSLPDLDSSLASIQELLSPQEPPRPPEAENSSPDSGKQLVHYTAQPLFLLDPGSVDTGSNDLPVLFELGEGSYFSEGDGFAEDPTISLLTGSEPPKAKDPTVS
Sequence of Transcription factor Sp1 (Homo sapiens) (P08047 whole entry, looked up): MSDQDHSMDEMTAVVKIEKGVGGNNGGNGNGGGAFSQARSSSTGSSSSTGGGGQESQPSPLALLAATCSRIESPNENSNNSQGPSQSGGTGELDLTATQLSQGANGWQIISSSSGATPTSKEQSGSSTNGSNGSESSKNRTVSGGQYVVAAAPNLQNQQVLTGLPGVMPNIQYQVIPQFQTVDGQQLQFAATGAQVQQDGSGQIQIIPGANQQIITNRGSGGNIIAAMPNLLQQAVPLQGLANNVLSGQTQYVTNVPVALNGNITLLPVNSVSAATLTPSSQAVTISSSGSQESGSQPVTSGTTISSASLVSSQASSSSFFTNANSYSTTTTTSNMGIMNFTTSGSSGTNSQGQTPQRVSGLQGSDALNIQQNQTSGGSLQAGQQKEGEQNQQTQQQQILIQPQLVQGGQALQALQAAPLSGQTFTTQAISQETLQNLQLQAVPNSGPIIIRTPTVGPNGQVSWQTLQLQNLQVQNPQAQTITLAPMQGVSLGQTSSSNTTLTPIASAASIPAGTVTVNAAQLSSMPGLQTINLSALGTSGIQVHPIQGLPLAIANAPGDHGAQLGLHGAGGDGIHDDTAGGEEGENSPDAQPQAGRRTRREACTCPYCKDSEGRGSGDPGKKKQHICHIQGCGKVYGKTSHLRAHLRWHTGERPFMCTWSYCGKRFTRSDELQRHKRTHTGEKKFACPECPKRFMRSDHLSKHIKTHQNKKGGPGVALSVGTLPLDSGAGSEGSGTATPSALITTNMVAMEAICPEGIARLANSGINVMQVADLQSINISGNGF

O=C(O)Cc1cc(I)c(Oc2ccc(O)c(I)c2)c(I)c1
inactive: [1] | [2] | [3] | [4] | [5] | [6] | [8] | [9] | [11] | [12] | [13] | [14] | [15] | [16]
active: [7] 170 µM [middle of 4 runs] | [10] 26.3 µM and 26.1 µM and 7.66 µM | [13] 11.4 µM | [16] 51.2 µM

OCCO
inactive: [1] | [3] | [4] | [5] | [6] | [7] | [18] | [8] | [9] | [10] | [19] | [11] | [12] | [13] | [14] | [15]
active: [17] 51.2 µM

CC1(C)NC(=O)N(c2ccc([N+](=O)[O-])c(C(F)(F)F)c2)C1=O
active: [10] 27.5 µM and 6.9 µM and 27.3 µM
inactive: [1] | [3] | [4] | [5] | [6] | [7] | [8] | [9] | [20] | [11] | [12] | [13] | [14] | [15] | [16]

CN1C(=O)N(c2ccccc2Br)Cc2cnc(Nc3ccc4c(c3)OCC(CO)O4)nc21 (stereo not drawn)
active: [17] 9.59 µM | [19] 2.65 µM | [20] 1.84 µM | [13] 21.1 µM | [15] 15.8 µM
inactive: [1] | [2] | [3] | [4] | [5] | [6] | [7] | [9] | [10] | [11] | [12] | [14]

Oc1ccc2ccccc2c1
active: [3] 100 µM | [16] 77.3 µM and 100 µM
inactive: [2] | [3] | [4] | [5] | [17] | [6] | [7] | [18] | [9] | [10] | [11] | [12] | [13] | [14] | [15]

CCCCCCCCN(C)CCCCCCCC
active: [10] 26.5 µM
inactive: [2] | [3] | [4] | [5] | [17] | [6] | [7] | [18] | [8] | [9] | [19] | [11] | [12] | [13] | [14] | [15]

CC(C)(C)c1cc(/C=C2\SC(N)=NC2=O)cc(C(C)(C)C)c1O
inactive: [2] | [4] | [5] | [17] | [6] | [11] | [12] | [14] | [15]
active: [1] 8.2 µM | [3] 11 µM | [7] 20 µM | [9] 14.5 µM | [10] 1.2 µM | [13] 18.2 µM | [16] 16.3 µM
